This is an account of results in paper PMC7862700, “An all-to-all approach to the identification of sequence-specific readers for epigenetic DNA modifications on cytosine”.

Assay in all cases: DAPPL (digital affinity profiling via proximity ligation, sequencing); 10 mM Tris-HCl pH 7.5, 50 mM NaCl, 1 mM DTT, 4% glycerol, room temperature, 30 min; GST-TFs on glutathione beads, 16-mer random dsDNA library, 0.1% formaldehyde crosslink after washing; high values mean tight binding
In one test the target is T1, FLI1 (Homo sapiens, UniProt Q01543 1-452).
T1 sequence: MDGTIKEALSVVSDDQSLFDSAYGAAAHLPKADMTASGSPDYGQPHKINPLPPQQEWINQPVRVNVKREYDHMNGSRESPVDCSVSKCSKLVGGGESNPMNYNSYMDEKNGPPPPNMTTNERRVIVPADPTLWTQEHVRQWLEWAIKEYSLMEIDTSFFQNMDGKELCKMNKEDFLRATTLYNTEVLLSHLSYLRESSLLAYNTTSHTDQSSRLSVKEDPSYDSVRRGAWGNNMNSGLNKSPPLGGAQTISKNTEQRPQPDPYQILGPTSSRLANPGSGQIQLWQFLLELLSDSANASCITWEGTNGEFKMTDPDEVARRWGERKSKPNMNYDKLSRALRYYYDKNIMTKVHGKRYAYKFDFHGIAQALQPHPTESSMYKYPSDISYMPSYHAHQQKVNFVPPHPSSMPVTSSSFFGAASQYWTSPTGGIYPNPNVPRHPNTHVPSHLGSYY
The conditions noted are these: protein: recombinant; tags: N-terminal GST; dsDNA, one strand shown. The method, boiled down: (§1)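 Pools were built from human transcription factors expressed in yeast as GST fusions, captured on glutathione beads and DNA-barcoded, along with a tag-only sample. Incubation with 200 nmole of a 16-mer random double-stranded DNA library lasted 30 min at room temperature in Tris/NaCl/DTT/glycerol buffer, and was followed by washing, 0.1% formaldehyde crosslinking, proximity ligation, PCR amplification and Illumina NextSeq500 sequencing. Binding signal is the quotient of each hexamer's read frequency for a factor and its frequency for the tag-only sample.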

Another test deals with T2, ELK1 (Homo sapiens, UniProt P19419 1-428).
T2 sequence: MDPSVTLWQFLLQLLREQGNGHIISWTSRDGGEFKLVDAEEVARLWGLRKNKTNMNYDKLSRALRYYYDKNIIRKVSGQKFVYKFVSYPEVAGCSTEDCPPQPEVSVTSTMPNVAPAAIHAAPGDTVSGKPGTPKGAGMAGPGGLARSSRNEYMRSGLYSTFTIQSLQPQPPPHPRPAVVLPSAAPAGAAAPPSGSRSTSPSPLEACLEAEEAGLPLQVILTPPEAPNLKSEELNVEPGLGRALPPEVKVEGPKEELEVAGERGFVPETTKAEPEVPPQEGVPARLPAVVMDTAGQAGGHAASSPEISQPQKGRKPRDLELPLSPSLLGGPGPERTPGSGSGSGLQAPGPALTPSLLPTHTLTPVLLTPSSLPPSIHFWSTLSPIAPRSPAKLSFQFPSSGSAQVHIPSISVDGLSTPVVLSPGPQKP
The following applies: protein: recombinant; tags: N-terminal GST; dsDNA, one strand shown. The method, boiled down: as §1

In a further test the target is T3, GABPA (Homo sapiens, UniProt Q06546 1-454).
T3 sequence: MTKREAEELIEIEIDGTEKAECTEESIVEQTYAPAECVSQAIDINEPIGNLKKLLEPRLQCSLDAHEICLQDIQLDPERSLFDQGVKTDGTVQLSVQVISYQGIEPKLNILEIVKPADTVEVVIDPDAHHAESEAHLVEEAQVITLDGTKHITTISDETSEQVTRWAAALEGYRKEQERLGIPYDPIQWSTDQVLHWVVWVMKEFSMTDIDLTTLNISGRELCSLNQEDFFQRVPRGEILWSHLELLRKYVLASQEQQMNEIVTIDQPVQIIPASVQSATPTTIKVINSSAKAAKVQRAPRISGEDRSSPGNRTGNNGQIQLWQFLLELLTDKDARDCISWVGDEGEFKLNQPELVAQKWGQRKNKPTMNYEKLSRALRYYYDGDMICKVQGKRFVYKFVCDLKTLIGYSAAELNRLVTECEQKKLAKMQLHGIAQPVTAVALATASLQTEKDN
The following applies: protein: recombinant; tags: N-terminal GST; dsDNA, one strand shown. The method, boiled down:
as §1

The next test concerns the target T4, ERG (Homo sapiens, UniProt P11308 1-479).
T4 sequence: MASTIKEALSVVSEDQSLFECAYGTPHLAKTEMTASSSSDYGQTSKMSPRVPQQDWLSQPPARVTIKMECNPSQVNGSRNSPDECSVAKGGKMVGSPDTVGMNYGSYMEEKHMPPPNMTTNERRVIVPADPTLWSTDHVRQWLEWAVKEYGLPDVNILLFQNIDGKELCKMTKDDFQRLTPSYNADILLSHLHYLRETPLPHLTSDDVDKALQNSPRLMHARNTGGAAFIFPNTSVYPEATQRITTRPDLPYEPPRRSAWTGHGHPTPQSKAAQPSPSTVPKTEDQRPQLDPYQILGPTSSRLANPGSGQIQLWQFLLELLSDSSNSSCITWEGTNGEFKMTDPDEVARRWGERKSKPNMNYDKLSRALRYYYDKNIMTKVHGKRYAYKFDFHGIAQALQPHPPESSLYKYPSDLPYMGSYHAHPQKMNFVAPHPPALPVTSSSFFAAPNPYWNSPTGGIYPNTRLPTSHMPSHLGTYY
The conditions noted are these: protein: recombinant; tags: N-terminal GST; dsDNA, one strand shown. The method, boiled down: as §1

The target in another test is ELF1 (Homo sapiens, UniProt P32519 1-619). The conditions noted are these: protein: recombinant; tags: N-terminal GST; dsDNA, one strand shown. The method, boiled down: as §1
Sequence of ELF1 (P32519 whole entry): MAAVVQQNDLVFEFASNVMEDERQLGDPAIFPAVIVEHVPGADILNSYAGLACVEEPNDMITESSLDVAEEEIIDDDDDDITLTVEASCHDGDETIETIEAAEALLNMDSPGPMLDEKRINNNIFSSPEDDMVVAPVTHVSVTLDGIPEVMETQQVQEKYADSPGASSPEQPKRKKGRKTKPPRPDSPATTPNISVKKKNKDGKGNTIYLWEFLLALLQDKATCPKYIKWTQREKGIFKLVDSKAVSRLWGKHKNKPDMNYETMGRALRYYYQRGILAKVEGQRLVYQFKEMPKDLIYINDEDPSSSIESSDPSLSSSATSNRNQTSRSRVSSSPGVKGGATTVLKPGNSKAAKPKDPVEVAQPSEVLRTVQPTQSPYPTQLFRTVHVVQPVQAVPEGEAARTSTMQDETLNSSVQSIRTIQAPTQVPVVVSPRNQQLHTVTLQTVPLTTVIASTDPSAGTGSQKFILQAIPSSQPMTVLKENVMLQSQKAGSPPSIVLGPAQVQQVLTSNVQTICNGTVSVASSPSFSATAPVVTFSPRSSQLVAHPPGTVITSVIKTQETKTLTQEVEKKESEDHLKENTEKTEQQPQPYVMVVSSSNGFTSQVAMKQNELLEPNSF
The next test deals with T5, EHF (Homo sapiens, UniProt Q9NZC4 1-300).
T5 sequence: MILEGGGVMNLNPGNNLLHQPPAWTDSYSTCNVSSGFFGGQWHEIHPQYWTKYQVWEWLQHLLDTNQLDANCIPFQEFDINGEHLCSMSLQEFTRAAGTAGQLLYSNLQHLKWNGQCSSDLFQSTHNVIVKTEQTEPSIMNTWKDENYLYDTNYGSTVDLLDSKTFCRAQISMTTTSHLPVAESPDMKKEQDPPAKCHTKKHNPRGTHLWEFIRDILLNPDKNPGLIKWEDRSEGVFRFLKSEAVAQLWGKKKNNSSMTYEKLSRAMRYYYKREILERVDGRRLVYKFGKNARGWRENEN
The following applies: protein: recombinant; tags: N-terminal GST; dsDNA, one strand shown. The method, boiled down: as §1

For another test, the target named is SPI1 (Homo sapiens, UniProt P17947 1-270). The conditions noted are these: protein: recombinant; tags: N-terminal GST; dsDNA, one strand shown. The method, boiled down: as §1
The target in the next test is SPIB (Homo sapiens, UniProt Q01892 1-262). The following applies: protein: recombinant; tags: N-terminal GST; dsDNA, one strand shown. The method, boiled down: as §1
Sequence of SPIB (Q01892 whole entry): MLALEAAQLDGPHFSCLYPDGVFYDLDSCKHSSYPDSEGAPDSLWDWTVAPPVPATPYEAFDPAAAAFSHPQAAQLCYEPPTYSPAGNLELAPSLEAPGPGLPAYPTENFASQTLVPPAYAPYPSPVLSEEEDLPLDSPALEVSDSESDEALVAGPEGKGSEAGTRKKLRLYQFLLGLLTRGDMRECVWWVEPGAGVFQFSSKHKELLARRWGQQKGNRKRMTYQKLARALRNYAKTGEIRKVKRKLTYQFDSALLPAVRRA
Another test has as its target T6, ELK3 (Homo sapiens, UniProt P41970 1-407).
T6 sequence: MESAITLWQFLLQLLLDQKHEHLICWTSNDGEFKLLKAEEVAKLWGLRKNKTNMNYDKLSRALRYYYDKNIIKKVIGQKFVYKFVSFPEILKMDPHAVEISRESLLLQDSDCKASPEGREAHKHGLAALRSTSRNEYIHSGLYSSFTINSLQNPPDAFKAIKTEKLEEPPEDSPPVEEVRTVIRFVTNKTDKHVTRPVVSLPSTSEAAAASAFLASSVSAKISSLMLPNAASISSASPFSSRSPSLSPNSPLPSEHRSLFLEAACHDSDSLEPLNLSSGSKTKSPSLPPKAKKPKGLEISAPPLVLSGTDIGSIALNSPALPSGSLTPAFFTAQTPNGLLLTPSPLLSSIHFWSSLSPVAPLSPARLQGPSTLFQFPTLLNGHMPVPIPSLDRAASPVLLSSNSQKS
The following applies: protein: recombinant; tags: N-terminal GST; dsDNA, one strand shown. The method, boiled down: as §1

The target of another test is T7, FEV (Homo sapiens, UniProt Q99581 1-238).
T7 sequence: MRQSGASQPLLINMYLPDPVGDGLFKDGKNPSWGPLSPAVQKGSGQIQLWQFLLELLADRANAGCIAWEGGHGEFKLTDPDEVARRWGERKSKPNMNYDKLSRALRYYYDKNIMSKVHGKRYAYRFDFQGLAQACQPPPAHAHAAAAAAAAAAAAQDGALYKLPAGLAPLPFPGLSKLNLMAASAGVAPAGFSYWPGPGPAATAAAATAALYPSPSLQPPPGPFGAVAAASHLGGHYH
The following applies: protein: recombinant; tags: N-terminal GST; dsDNA, one strand shown. The method, boiled down: as §1

A further test addresses ETV5 (Homo sapiens, UniProt P41161 1-510). The following applies: protein: recombinant; tags: N-terminal GST; dsDNA, one strand shown. The method, boiled down:
as §1

The next test addresses HSF1 (Homo sapiens, UniProt Q00613 1-529). The following applies: protein: recombinant; tags: N-terminal GST; chain copies: 3; dsDNA, one strand shown. The method, boiled down: as §1
The next test addresses T8, SPIC (Homo sapiens, UniProt Q8N5J4 1-248).
T8 sequence: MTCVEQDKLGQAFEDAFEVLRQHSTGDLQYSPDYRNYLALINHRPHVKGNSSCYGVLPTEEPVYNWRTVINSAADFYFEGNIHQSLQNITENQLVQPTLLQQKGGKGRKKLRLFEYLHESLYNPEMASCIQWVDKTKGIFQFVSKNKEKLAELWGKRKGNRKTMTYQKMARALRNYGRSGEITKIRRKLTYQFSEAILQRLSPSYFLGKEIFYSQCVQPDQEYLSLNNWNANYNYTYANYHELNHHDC
The conditions noted are these: protein: recombinant; tags: N-terminal GST; dsDNA, one strand shown. The method, boiled down: as §1

Another test has as its target ELF4 (Homo sapiens, UniProt Q99607 1-663). The conditions noted are these: protein: recombinant; tags: N-terminal GST; dsDNA, one strand shown. The method, boiled down: as §1
A further test deals with T9, ELK4 (Homo sapiens, UniProt P28324-2 1-405).
T9 sequence: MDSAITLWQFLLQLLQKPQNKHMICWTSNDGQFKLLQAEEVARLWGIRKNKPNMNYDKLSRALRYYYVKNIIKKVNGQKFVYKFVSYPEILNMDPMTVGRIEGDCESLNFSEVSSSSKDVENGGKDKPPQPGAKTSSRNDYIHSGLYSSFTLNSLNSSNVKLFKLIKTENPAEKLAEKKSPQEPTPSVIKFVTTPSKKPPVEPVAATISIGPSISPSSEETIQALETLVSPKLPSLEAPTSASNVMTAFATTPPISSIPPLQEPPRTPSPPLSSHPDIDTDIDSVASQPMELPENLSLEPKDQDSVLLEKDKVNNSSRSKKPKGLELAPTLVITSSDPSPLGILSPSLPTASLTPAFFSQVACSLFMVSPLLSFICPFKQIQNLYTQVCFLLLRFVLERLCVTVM
The following applies: protein: recombinant; tags: N-terminal GST; dsDNA, one strand shown. The method, boiled down:
as §1

Another test addresses T10, ETV2 (Homo sapiens, UniProt O00321 1-342).
T10 sequence: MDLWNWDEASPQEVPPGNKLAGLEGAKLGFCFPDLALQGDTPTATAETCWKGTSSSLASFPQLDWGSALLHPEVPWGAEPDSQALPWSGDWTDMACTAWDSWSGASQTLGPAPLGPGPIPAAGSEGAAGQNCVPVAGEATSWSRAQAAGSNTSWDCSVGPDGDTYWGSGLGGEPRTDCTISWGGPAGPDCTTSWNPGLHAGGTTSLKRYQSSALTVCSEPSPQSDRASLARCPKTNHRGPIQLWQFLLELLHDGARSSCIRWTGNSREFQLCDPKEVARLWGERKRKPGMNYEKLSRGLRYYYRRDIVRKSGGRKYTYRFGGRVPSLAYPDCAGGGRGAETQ
The conditions noted are these: protein: recombinant; tags: N-terminal GST; dsDNA, one strand shown. The method, boiled down: as §1

The next test has as its target T11, ELF3 (Homo sapiens, UniProt P78545 1-371).
T11 sequence: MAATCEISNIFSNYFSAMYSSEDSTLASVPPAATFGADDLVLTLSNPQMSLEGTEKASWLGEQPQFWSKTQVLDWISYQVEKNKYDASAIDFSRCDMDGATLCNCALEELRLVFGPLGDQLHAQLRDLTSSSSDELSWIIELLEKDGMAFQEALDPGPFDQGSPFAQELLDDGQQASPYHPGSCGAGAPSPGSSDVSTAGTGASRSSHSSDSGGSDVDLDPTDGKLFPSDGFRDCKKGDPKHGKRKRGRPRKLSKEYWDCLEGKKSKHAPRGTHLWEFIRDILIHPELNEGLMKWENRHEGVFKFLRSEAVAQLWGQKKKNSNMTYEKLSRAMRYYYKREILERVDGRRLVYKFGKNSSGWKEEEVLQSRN
The conditions noted are these: protein: recombinant; tags: N-terminal GST; dsDNA, one strand shown. The method, boiled down:
as §1

The target in another test is CRX (Homo sapiens, UniProt O43186 1-299). The following applies: protein: recombinant; tags: N-terminal GST; dsDNA, one strand shown. The method, boiled down:
as §1

The next test deals with ETV1 (Homo sapiens, UniProt P50549 1-477). The conditions noted are these: protein: recombinant; tags: N-terminal GST; dsDNA, one strand shown. The method, boiled down:
as §1

Sequence of HSF1 (Q00613 whole entry): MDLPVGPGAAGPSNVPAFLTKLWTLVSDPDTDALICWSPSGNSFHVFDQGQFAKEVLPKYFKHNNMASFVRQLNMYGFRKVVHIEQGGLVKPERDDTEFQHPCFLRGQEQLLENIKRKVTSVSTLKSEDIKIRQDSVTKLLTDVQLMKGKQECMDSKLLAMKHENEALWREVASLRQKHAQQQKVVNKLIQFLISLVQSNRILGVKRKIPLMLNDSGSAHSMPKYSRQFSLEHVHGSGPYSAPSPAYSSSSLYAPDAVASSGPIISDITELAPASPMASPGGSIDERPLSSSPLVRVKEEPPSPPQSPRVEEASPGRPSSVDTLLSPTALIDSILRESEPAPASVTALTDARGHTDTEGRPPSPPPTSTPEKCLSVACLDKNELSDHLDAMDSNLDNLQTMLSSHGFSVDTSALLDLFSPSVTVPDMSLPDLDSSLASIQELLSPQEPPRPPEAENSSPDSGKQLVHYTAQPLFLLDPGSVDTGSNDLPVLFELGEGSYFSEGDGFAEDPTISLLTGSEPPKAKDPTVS
Sequence of CRX (O43186 whole entry): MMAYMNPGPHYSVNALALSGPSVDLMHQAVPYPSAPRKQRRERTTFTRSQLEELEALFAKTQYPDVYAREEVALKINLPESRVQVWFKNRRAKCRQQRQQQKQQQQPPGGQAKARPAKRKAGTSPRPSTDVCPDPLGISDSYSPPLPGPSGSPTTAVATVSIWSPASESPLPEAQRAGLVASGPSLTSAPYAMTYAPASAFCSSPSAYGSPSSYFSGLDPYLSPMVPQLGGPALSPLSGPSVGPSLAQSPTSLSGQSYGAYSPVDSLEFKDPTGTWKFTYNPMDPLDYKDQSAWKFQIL
Sequence of ETV5 (P41161 whole entry): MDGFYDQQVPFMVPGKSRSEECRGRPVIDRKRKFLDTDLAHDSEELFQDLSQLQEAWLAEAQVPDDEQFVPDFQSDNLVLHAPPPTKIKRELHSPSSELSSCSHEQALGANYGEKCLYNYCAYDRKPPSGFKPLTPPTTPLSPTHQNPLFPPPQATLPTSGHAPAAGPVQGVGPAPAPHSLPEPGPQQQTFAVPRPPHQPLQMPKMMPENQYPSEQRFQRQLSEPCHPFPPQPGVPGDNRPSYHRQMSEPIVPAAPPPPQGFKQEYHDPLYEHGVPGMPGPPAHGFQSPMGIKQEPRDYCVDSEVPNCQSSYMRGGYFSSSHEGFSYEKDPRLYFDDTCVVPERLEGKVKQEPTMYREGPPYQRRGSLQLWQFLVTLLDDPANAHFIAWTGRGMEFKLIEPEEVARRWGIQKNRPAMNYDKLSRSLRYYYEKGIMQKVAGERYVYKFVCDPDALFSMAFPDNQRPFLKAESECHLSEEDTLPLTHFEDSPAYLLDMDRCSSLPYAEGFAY
Sequence of ELF4 (Q99607 whole entry): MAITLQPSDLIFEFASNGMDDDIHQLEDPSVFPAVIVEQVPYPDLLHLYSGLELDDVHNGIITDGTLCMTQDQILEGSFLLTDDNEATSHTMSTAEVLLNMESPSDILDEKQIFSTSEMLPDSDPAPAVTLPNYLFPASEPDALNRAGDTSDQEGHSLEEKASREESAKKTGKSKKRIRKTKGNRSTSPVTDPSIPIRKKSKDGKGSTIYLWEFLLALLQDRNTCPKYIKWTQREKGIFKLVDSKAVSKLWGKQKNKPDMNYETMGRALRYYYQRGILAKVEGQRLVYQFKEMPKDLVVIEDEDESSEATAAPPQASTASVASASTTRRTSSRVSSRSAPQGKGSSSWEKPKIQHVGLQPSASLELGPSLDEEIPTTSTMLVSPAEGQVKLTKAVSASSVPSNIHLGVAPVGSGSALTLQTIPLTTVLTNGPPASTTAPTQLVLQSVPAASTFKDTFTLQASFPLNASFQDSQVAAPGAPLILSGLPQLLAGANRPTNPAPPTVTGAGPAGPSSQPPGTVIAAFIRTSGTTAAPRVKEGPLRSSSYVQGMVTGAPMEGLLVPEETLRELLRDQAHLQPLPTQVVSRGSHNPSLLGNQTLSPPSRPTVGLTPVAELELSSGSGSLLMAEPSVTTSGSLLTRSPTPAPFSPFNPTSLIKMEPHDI
Sequence of ETV1 (P50549 whole entry): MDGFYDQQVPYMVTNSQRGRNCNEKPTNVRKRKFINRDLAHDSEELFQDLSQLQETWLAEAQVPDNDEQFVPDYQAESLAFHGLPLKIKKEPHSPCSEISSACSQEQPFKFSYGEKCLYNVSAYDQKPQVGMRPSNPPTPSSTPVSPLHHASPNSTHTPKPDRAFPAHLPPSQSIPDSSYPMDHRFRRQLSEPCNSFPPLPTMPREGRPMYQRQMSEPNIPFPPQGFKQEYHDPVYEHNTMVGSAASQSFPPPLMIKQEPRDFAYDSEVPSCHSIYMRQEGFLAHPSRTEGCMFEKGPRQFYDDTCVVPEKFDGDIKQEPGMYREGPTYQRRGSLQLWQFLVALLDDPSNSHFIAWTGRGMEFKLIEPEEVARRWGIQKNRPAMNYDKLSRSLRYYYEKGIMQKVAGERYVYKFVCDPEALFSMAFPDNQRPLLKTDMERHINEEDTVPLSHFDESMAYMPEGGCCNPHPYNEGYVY

On to TGATCC, for which the binding signal was 1.28 fold enrichment (6-mer frequency, TF over GST control) with FLI1; 1.32 fold enrichment (6-mer frequency, TF over GST control) with ELK1; 1.44 fold enrichment (6-mer frequency, TF over GST control) with GABPA; 1.29 fold enrichment (6-mer frequency, TF over GST control) with ERG; 1.26 fold enrichment (6-mer frequency, TF over GST control) with ELF1; 1.2 fold enrichment (6-mer frequency, TF over GST control) with EHF. Also, the binding signal is 1.21 fold enrichment (6-mer frequency, TF over GST control) with SPI1; 1.37 fold enrichment (6-mer frequency, TF over GST control) in the test with SPIB; 1.18 fold enrichment (6-mer frequency, TF over GST control) in the test with ELK3; 1.29 fold enrichment (6-mer frequency, TF over GST control) with FEV; 1.3 fold enrichment (6-mer frequency, TF over GST control) with ETV5; 1.65 fold enrichment (6-mer frequency, TF over GST control) in the test with HSF1. For the same sequence, the binding signal with SPIC is 1.32 fold enrichment (6-mer frequency, TF over GST control); with ELF4, 1.28 fold enrichment (6-mer frequency, TF over GST control); in the test with ELK4, 1.26 fold enrichment (6-mer frequency, TF over GST control); with ETV2 it was 1.09 fold enrichment (6-mer frequency, TF over GST control); with ELF3, 1.1 fold enrichment (6-mer frequency, TF over GST control); with CRX, 2.2 fold enrichment (6-mer frequency, TF over GST control). In addition, the binding signal with ETV1 is 1.27 fold enrichment (6-mer frequency, TF over GST control).
